The results in this text go back to PubChem BioAssay (EPA / NIEHS).

Several values for one entry are separate records, joined by “and”; a condition that tells them apart may be missing. Equal values may be shown once. More than one record can exist for a structure, and the calls need not agree. Activity calls are given as the source filed them. How the source made its calls: active means hit-call score of the fitted dose curve at least 0.9, where 1 is the maximum; inactive means score below 0.9.

A short description of assay [1]: APR_HepG2_NuclearSize_72hr: Apredica 72-hour HepG2 Assay for Nuclear Size (AID 2282925). To be noted: high-content imaging, actives raise or lower the signal. In outline:
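HepG2 cells were exposed to compounds at ten concentrations from 0.39 to 200 uM (duplicate, 0.5% DMSO final) for 72 hr. After fixation in 3.7% formaldehyde, nuclei were stained with Hoechst 33342 (2 ug/mL) and imaged at 20x.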

A short description of assay [2]: ATG_CRE_CIS: Attagene CIS-FACTORIAL HepG2 Assay for human cAMP Responsive Element (CRE) binding protein 3 (AID 2282926). The settings on record: HepG2 CRE cis-reporter, Attagene multiplexed mRNA; actives raise or lower the signal. The method in brief:
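Transfected HepG2 were treated for 24 hours, then RNA was extracted and reporter cDNA amplified with sequence-specific primers. Labelled fragments were separated by capillary electrophoresis, and the CRE signal was fitted bidirectionally with DMSO as baseline.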

Assay [3] has as its target CCAAT/enhancer-binding protein beta (Homo sapiens) (UniProt P17676). As to the kind of experiment: ATG_C_EBP_CIS: Attagene CIS-FACTORIAL HepG2 Assay for human CCAAT/Enhancer Binding Protein (C/EBP) beta (AID 2282927). The settings on record: HepG2 Attagene cis-factorial transcription factor reporter; actives raise or lower the signal. In outline:
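Following a 24 h incubation with test chemical, transfected HepG2 cells yielded RNA whose reporter transcripts were quantified by RT-PCR and fluorescent capillary electrophoresis, with DMSO serving as baseline for bidirectional fitting.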

Assay [4] in a line: ATG_CMV_CIS: Attagene CIS-FACTORIAL HepG2 Assay for human CMV (Internal Marker) (AID 2282928).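 Further: endpoint acts as a background internal control marker rather than a target.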 The settings on record: HepG2 CMV promoter reporter, transcription factor profiling; actives raise or lower the signal. In outline:
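Cell system: HepG2, transiently transfected multiple reporter units under cis promoters. Exposure: 24 h. Detection: RT-PCR, FAM labeling, HpaI digestion, capillary electrophoresis. Analysis: bidirectional, DMSO baseline.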

Assay [5] is described as follows: ATG_DR4_LXR_CIS: Attagene CIS-FACTORIAL HepG2 Assay for human Liver X Receptor (LXR), DR4 submotif (AID 2282929). To be noted: HepG2 Attagene DR4 cis-reporter, mRNA transcription; actives raise or lower the signal. The method in brief: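 HepG2, transient MRTU transfection, cis-element (DR4) promoter; 24 h compound exposure; total RNA → oligo(dT) RT → PCR → 6-FAM primer extension → HpaI cut → CE. Gain/loss vs DMSO, bidirectional fit.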

Assay [6] concerns the target Aryl hydrocarbon receptor (Homo sapiens) (UniProt P35869). As to the kind of experiment: ATG_Ahr_CIS: Attagene CIS-FACTORIAL HepG2 Assay for human Aryl Hydrocarbon Receptor (Ahr) (AID 2282930). To be noted: HepG2 AhR cis-factorial reporter transcription; actives raise or lower the signal. In outline: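 Values derive from bidirectional fitting against DMSO negative control. Underlying signal: cis-element reporter mRNA in transiently transfected HepG2, harvested 24 h post-dose and measured by RT-PCR plus capillary electrophoresis.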

Assay [7] in a line: ATG_AP_1_CIS: Attagene CIS-FACTORIAL HepG2 Assay for human Activator Protein 1 (AP-1) (AID 2282931). To be noted: HepG2 Attagene cis-factorial AP-1 reporter mRNA; actives raise or lower the signal. The method in brief:
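Transient MRTU transfection of HepG2 → 24 h chemical treatment → RNA isolation, RT-PCR, 6-FAM labelling, HpaI digest → capillary electrophoresis. Fit: bidirectional, DMSO negative control.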

A short description of assay [8]: ATG_BRE_CIS: Attagene CIS-FACTORIAL HepG2 Assay for human Bone Morphogenetic Protein (BMP) Response Element (BRE) (AID 2282933). The settings on record: HepG2 BMP response element reporter, Attagene transcription factor profiling; actives raise or lower the signal. In outline:
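After a 24 h chemical treatment, transiently transfected HepG2 cells were lysed for RNA; reporter transcripts were quantified by fluorescent RT-PCR and capillary electrophoresis, normalised to DMSO.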

The target in assay [9] is Retinoic acid receptor alpha (Homo sapiens) (UniProt P10276). As to the kind of experiment: ATG_DR5_RAR_CIS: Attagene CIS-FACTORIAL HepG2 Assay for human Retinoic Acid Receptor Alpha (RARE), DR5 submotif (AID 2282934). The settings on record: HepG2 Attagene cis-factorial RARE DR5 reporter, mRNA; actives raise or lower the signal. In outline:
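Endpoint fitted in both directions relative to DMSO as negative control. It reflects DR5 cis-element reporter mRNA induction in transiently transfected HepG2 cells, measured 24 h after dosing through RT-PCR and fluorescent capillary electrophoresis.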

Assay [10] has as its target Transcription factor E2F1 (Homo sapiens) (UniProt Q01094). The assay is described as follows: ATG_E2F_CIS: Attagene CIS-FACTORIAL HepG2 Assay for human E2F Transcription Factor 1 (AID 2282935). The settings on record: HepG2 Attagene cis-reporter, E2F reporter RNA transcripts; actives raise or lower the signal. The method in brief:
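HepG2 cells transiently transfected with multiplexed cis-element reporter units, dosed for 24 h. Reporter mRNA measured by RT-PCR, 6-FAM primer-extension labeling, HpaI digestion and capillary electrophoresis; bidirectional fit versus DMSO baseline.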

Assay [11] is described as follows: ATG_E_Box_CIS: Attagene CIS-FACTORIAL HepG2 Assay for human Enhancer Box (E-box) (AID 2282936). The settings on record: HepG2 E-box cis-reporter transcription, actives raise or lower the signal. The method in brief:
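HepG2 cells transiently transfected with multiplexed cis-element reporter units sensing endogenous transcription factor activity; 24 h compound exposure. Reporter mRNA measured by RT-PCR, 6-FAM primer extension, HpaI digestion and capillary electrophoresis; bidirectional fit versus DMSO.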

Assay [12] is described as follows: ATG_M_61_CIS: Attagene CIS-FACTORIAL HepG2 Assay for M61 Transcription Factor (Internal Marker) (AID 2282937). The settings on record: HepG2 Attagene CIS-FACTORIAL M61 internal marker reporter; actives raise or lower the signal. The method in brief:
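Human liver HepG2, transient MRTU transfection (cis promoter elements), 24 h compound. Total RNA → oligo(dT) RT → PCR → FAM label → HpaI → CE. Internal background marker; bidirectional fitting, DMSO = baseline.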

Assay [13] in a line: ATG_EGR_CIS: Attagene CIS-FACTORIAL HepG2 Assay for human Early Growth Response 1 (EGR1) (AID 2282938). To be noted: HepG2 Attagene CIS-FACTORIAL EGR reporter mRNA; actives raise or lower the signal. In outline: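 Transient transfection of human HepG2 with multiple cis-regulated reporter units, chemical exposure 24 h, total RNA isolated. Reverse transcription, PCR, fluorescent labelling and capillary electrophoresis quantify reporter transcripts; activity fitted bidirectionally against DMSO.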

In assay [14] the target is Hepatocyte nuclear factor 3-beta (Homo sapiens) (UniProt Q9Y261). The assay is described as follows: ATG_FoxA2_CIS: Attagene CIS-FACTORIAL HepG2 Assay for human Forkhead box A2 (FOXA2) (AID 2282942). To be noted: HepG2 cis-reporter transcription factor activity, 24 h; actives raise or lower the signal. In outline:
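Transient MRTU transfection of HepG2 liver cells; 24 h treatment; total RNA → oligo(dT) RT → PCR → FAM primer extension → HpaI cut → CE. Bidirectional fit vs DMSO.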

Assay [15] in a line: ATG_FoxO_CIS: Attagene CIS-FACTORIAL HepG2 Assay for human Forkhead box O (FoxO) (AID 2282943). To be noted: HepG2 Attagene cis-reporter, FoxO element, mRNA; actives raise or lower the signal. In outline: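 Values reflect reporter mRNA induction or loss in HepG2 cells 24 h post-dosing, fitted bidirectionally with DMSO as negative control and baseline. Detection used RT-PCR and fluorescence capillary electrophoresis.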

Assay [16] in a line: ATG_GATA_CIS: Attagene CIS-FACTORIAL HepG2 Assay for human GATA Binding Protein (AID 2282944). The settings on record: HepG2 GATA cis-element reporter, Attagene multiplex mRNA; actives raise or lower the signal. In outline:
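Measures endogenous transcription factor-driven reporter mRNA in HepG2 cells transiently carrying cis-regulated constructs. 24 h dosing; RNA via oligo(dT) reverse transcription, PCR, HpaI digestion, capillary electrophoresis; fitted relative to DMSO.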

The nature of assay [17]: ATG_AP_2_CIS: Attagene CIS-FACTORIAL HepG2 Assay for human Activator Protein 2 (AP-2) (AID 2282932). To be noted: HepG2 AP-2 cis-reporter, Attagene transcription factor profiling; actives raise or lower the signal. The method in brief:
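HepG2 cells were transiently transfected with multiple cis-promoter reporter transcription units and dosed for 24 h. Reporter mRNA was measured by RT-PCR with capillary electrophoresis fluorescence; bidirectional fits relative to DMSO baseline.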

The nature of assay [18]: ATG_M_19_CIS: Attagene CIS-FACTORIAL HepG2 Assay for M19 Transcription Factor (Internal Marker) (AID 2282939). The settings on record: HepG2 Attagene CIS-FACTORIAL M19 internal marker reporter; actives raise or lower the signal. The method in brief:
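In this multiplexed cell assay, transiently transfected HepG2 reporter units report endogenous transcription-factor activity; after 24 hours of treatment, labelled reporter cDNA fragments are quantified by capillary electrophoresis and fitted bidirectionally against DMSO.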

Assay [19] is described as follows: ATG_ERE_CIS: Attagene CIS-FACTORIAL HepG2 Assay for Estrogen Response Element (ERE) (AID 2282940). The settings on record: HepG2 ERE cis-reporter, Attagene RNA transcript; actives raise or lower the signal. In outline:
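Measuring endogenous transcription factor output, the assay doses transfected HepG2 cells for 24 hours and quantifies reporter transcripts by fluorescent RT-PCR and capillary electrophoresis, with DMSO as baseline.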

The nature of assay [20]: ATG_Ets_CIS: Attagene CIS-FACTORIAL HepG2 Assay for human Erythroblast Transformation Specific (ETS) (AID 2282941). The settings on record: HepG2 ETS cis-reporter transcription, actives raise or lower the signal. The method in brief:
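After transient cis-reporter transfection, HepG2 cells receive test chemical for 24 h. Reporter mRNA levels, measured by RT-PCR and capillary electrophoresis fluorescence, are analysed bidirectionally relative to the DMSO baseline.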

Sequence of Aryl hydrocarbon receptor (Homo sapiens) (P35869 whole entry, looked up): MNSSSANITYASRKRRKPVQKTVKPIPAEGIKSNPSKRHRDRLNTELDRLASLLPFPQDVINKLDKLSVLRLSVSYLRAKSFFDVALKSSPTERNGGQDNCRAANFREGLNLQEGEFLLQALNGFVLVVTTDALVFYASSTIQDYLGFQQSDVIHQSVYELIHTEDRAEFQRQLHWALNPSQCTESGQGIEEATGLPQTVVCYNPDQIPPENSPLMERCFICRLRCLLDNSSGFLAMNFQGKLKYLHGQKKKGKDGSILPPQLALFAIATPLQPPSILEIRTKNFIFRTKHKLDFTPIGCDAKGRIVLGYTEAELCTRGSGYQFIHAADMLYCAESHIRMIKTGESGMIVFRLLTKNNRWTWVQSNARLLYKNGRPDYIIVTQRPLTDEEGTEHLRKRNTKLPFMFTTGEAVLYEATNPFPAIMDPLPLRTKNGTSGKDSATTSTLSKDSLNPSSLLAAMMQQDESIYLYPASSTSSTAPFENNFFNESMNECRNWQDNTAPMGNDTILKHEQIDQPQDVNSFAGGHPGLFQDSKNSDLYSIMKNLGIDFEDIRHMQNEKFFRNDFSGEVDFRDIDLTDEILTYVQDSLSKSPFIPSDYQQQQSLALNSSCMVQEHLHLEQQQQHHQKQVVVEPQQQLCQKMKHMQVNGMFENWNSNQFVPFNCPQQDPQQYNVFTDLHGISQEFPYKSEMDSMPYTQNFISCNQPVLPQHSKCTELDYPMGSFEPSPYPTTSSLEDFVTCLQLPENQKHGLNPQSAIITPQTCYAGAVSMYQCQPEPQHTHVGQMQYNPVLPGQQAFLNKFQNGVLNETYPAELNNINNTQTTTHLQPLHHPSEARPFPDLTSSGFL
Sequence of Retinoic acid receptor alpha (Homo sapiens) (P10276 whole entry, looked up): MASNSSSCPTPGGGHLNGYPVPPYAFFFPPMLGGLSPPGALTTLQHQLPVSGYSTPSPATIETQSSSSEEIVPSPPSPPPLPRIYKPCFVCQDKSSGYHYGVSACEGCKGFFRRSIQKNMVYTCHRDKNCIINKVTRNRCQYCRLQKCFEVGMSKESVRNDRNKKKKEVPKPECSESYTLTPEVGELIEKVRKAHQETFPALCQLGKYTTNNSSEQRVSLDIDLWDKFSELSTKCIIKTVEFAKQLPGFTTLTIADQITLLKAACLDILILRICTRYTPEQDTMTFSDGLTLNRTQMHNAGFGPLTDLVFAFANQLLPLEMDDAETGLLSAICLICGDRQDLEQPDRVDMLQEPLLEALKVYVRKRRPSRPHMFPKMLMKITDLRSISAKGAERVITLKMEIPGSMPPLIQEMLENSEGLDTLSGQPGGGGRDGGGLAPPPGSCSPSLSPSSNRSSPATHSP
Sequence of Hepatocyte nuclear factor 3-beta (Homo sapiens) (Q9Y261 whole entry, looked up): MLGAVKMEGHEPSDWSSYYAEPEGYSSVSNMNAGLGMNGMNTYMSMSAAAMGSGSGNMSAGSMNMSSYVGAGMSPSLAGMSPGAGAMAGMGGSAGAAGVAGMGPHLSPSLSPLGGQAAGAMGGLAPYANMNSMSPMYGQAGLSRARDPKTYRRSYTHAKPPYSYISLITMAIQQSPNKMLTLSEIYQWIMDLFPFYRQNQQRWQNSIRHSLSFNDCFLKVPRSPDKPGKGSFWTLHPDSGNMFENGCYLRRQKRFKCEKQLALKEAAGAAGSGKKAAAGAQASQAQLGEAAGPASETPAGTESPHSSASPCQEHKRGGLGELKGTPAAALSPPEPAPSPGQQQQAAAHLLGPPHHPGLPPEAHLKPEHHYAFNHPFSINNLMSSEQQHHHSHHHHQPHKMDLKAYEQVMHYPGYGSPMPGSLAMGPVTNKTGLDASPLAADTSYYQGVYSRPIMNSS
Sequence of Transcription factor E2F1 (Homo sapiens) (Q01094 whole entry, looked up): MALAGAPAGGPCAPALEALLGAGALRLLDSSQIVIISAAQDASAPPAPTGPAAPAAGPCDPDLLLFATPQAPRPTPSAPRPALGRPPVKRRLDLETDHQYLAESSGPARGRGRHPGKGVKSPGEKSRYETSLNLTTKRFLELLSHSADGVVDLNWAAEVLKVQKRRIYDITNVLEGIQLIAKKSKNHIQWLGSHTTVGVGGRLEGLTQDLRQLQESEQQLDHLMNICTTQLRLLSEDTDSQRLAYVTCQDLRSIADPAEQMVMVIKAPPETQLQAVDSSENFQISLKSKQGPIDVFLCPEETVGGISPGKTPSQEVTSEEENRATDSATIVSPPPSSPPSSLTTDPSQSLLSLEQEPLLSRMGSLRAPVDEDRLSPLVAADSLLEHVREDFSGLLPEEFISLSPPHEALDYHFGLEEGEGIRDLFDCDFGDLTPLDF
Sequence of CCAAT/enhancer-binding protein beta (Homo sapiens) (P17676 whole entry, looked up): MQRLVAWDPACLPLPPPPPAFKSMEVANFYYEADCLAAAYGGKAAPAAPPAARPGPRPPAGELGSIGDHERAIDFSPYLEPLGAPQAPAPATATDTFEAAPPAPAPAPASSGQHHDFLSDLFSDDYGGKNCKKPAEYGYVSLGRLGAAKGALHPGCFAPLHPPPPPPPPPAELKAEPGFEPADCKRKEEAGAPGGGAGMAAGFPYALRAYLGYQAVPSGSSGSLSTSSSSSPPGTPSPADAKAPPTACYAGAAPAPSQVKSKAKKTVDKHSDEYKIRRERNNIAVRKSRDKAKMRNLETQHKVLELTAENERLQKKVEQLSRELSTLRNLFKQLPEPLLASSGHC

As a reminder, the AC50 is the concentration at which the activity in the assay is half-maximal. As to `CCC(C)(C)C1CCC(O)CC1` (stereo not given), the result in [1], in assay [2], in assay [3], in [4], in [5] and in assay [6] was inactive. Further, the compound was called inactive in assay [7], in assay [8], in assay [9], in assay [10], in assay [11] and in assay [12]. In addition, the call in [13], in [14], in assay [15] and in [16] was inactive. Moreover, the AC50 in assay [5] is 172 µM (active); in assay [6], 48.2 µM (active).
For the compound `NC(=O)N1C(=O)C(C(=O)c2cc(Cl)cs2)c2cc(F)c(Cl)cc21` (stereo not given), the compound was classed as inactive in assay [1], in [2], in assay [3], in assay [4], in assay [5] and in assay [6]. The compound was called inactive in [7], in [17], in assay [8], in assay [9], in assay [10] and in [11]. Moreover, the compound was called inactive in assay [12], in assay [13], in assay [18], in assay [19], in assay [20] and in assay [14]. Also, the call in assay [15] and in [16] was inactive.
In the case of `c1ccc2c(c1)ccc1ccccc12`, the call in assay [1], in assay [2], in assay [3], in assay [4], in [5] and in assay [6] was inactive. Also, the compound was classed as inactive in [7], in assay [17], in assay [8], in assay [9], in [10] and in assay [11]. The result in assay [12], in [13], in assay [19], in [20], in assay [14] and in assay [15] was inactive. In addition, the compound was called inactive in assay [16].
As to `N#C[C@@H]1CC(F)(F)CN1C(=O)CNC1CC2CCC(C1)N2c1ncccn1` (stereo not given in full), the result in assay [1], in [2], in assay [3], in assay [4], in [5] and in assay [6] was inactive. Besides, the compound was classed as inactive in assay [7], in assay [17], in assay [8], in [9], in assay [10] and in [11]. Besides, the compound was called inactive in assay [12], in [13], in assay [19], in assay [20], in assay [14] and in [15]. Also, in assay [16], the outcome was inactive.
As to `CC1=C(/C=C/C(C)=C/C=C/C(C)=C/C(=O)O)C(C)(C)CCC1`, the call in assay [1], in assay [4], in [5], in [6], in assay [7] and in assay [17] was inactive. The compound was classed as inactive in assay [8], in assay [10], in assay [11], in assay [12], in assay [13] and in assay [18]. Further, the compound was called inactive in assay [19], in assay [20], in assay [14], in assay [15] and in assay [16]. For the same compound, the AC50 in [2] is 52.4 µM (active) and 3.28 µM (active); in [3], 6.62 µM (active) and 193 nM (active); in assay [4] it was 75.8 µM (active); in assay [5] it was 0.763 µM (active); in [7] it was 42 µM (active); in assay [13], 21.5 µM (active). Further, the results for the AC50 in assay [19] and in [15] were 0.112 µM (active) and 44.4 µM (active), respectively.
In the case of `CC(C)(C)c1ccc(O)c(C(C)(C)C)c1`, the compound was classed as inactive in [1], in assay [2], in assay [3], in [4], in assay [5] and in [6]. For the same compound, the outcome in assay [17], in [8], in assay [9], in assay [10], in assay [11] and in assay [12] was inactive. Besides, the outcome in assay [13], in assay [18], in [19], in assay [14], in [15] and in [16] was inactive. The AC50 in [7] is 15.9 µM (active).
